Compounds without any hit were thinned out: in the full panel of roughly 83,000, 20% have a hit.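 For each line, cells grew in 96-well plates with the test compound present at a single concentration for 48 hours.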 Activity calls are given as the source filed them. The calls were made as follows: active = growth percent below 10; inactive = the rest.
Tested on: TK-10 renal
Experiment: NCI-60 one-dose screen, 48 h (100 = growth as untreated, 0 = no growth, -100 = all killed)
Conditions: 10 µM unless noted

Row | SMILES | growth
1 | COC(=O)[C@]12CC[C@@H](C)[C@H](C)[C@@H]1C1=CC[C@@H]3[C@@]4(C)C[C@@H](OC(C)=O)[C@H](O)[C@@](C)(COC(C)=O)[C@@H]4[C@H](O)C[C@@]3(C)[C@]1(C)CC2 | -86.5% (active)
2 | N#Cc1c(-c2ccco2)nc2c(c(-c3ccccc3)nn2-c2ccccc2)c1-c1ccc(O)cc1 | 89.2% (inactive)
3 | CC(=O)c1c(C)[nH]c(-c2nc3ccc(N4CCN(C)CC4)cc3[nH]2)c1-c1ccc2c(c1)OCCO2 | 1.44% (active)
4 | COc1ccc(C(=O)c2ccc(C)cc2)c(OC)c1OC | 97.7% (inactive)
5 | C[C@H]1OC(=O)/C=C/[C@@H](O)[C@@H](O)CCCCCCCC[C@@H]1O | 96.9% (inactive)
6 | COc1ccccc1-n1cnc(N)c1C(=O)c1cc(OC)c(OC)c(OC)c1 | 80.8% (inactive)
7 | COc1ccc(/C=C(\C#N)c2cc3ccccc3n2S(C)(=O)=O)cc1 | 125% (inactive)
8 | Cc1cccc2c1NC(=O)[C@@]21[C@H](C(=O)c2ccccc2)[C@]2(C(=O)Nc3ccccc32)[C@H]2CCCN21 | 39% [100 µM] (inactive)
9 | N=c1ccc2nc3c(cc(N)c4ccccc43)oc-2c1 | -29.7% (active)
10 | COc1cccc(-c2nn(-c3ccccc3)cc2-c2ccnc(NCCCNS(=O)(=O)c3ccc(Br)cc3)c2)c1 | 55.7% (inactive)
11 | Cc1ccc(-c2nn(Cc3cn(-c4cc(C)nc5ccccc45)nn3)c3ncnc(N)c23)cc1 | 31.8% (inactive)
12 | COc1ccc2c(c1)c1nc3cc(C)c(C)cc3nc1n2CCN(C)C | 39.3% (inactive)
13 | CC(=O)n1c(/C(C#N)=C/c2ccc(N(C)C)cc2)cc2ccccc21 | 91.3% (inactive)
14 | C[C@H]1[C@H]2C3=CC[C@@H]4[C@@]5(C)C/C(=C/c6ccco6)C(=O)C(C)(C)[C@@H]5CC[C@@]4(C)[C@]3(C)CC[C@@]2(C(=O)N2CCOCC2)CC[C@@H]1C | 99.6% (inactive)
15 | Fc1ccc(Nc2ccc3c(OCCCN4CCOCC4)cccc3n2)cc1F | 92.4% (inactive)
16 | COc1cccc(-c2nn(-c3ccccc3)cc2-c2ccnc(NCCNS(=O)(=O)c3ccc(C(F)(F)F)cc3)c2)c1 | 27.3% (inactive)
17 | Cn1cnc2c1c(=O)n(CCC(=O)Nc1ccc(F)cc1)c(=O)n2C | 92.7% (inactive)
18 | COCCNC1=C(Cl)C(=O)c2ccccc2C1=O | 138% (inactive)
19 | CCCCn1c(-c2ccc(O)cc2)cn2c3c(=O)[nH]c(=O)n(C)c3nc12 | 86.7% (inactive)
20 | Cc1ccc(N(CC(=O)Nc2ccc(S(=O)(=O)NC3CCN(C)CC3)cc2)S(=O)(=O)c2ccc(Cl)cc2)cc1 | 105% (inactive)

Row | SMILES | growth
21 | CC(=O)OC[C@]12CC[C@@H](/C(C)=N/O)[C@@H]1[C@H]1CC[C@@H]3[C@@]4(C)CCCNC(C)(C)[C@@H]4CC[C@@]3(C)[C@]1(C)CC2 | 82.4% (inactive)
22 | Clc1ccc(Cn2cc(-c3nc4ccc(Br)nc4n3Cc3ccc(Cl)cc3)c3cccnc32)cc1 | 112% (inactive)
23 | CN1CCN(CCOc2ccc(-c3cnc4c(-c5cccc(F)c5)cnn4c3)cc2)CC1 | 102% (inactive)
24 | CN1CCN(c2nc(-c3csc(-c4cccs4)n3)cc3ccccc23)CC1 | 79% (inactive)
25 | CCN(CC)CCCCCCNc1ccnc2cc(Cl)ccc12 | 113% (inactive)
26 | CCCCCCCC(=O)SCC/C=C/[C@@H]1CC(=O)NCc2cccc(n2)CN(Cc2ccc(Cl)cc2)CC(=O)N[C@@H](C(C)C)C(=O)O1 | -6.26% (active)
27 | c1cc(N2CCCC2)c2nc(-c3[nH]ncc3Nc3ncnc4[nH]ccc34)[nH]c2c1 | -26.4% (active)
28 | COc1ccc(C2=NN(c3nc(-c4ccc(OC)cc4)c(C#N)c(=O)n3C)C(=O)CC2)cc1 | 107% (inactive)
29 | Cc1ccc(S(=O)(=O)Nc2ccc(-c3cc(-c4cccc(F)c4)c(C#N)c(N)n3)cc2)cc1 | -70.8% (active)
30 | CC(C)(C)c1ccc(OCCCCCCCN2CCNCC2)cc1 | 105% (inactive)
31 | COC(=O)CNc1nc(N(C)O)nc(N(C)O)n1 | 49.6% (inactive)
32 | COc1cc2ncnc(Nc3ccc(Oc4ccnc(C)c4)c(C)c3)c2cc1NC(=O)CC1CCSS1 (centres undefined) | -68.6% (active)
33 | C=C(C)[C@@H]1CC[C@]2(C)[C@H](CC[C@@H]3[C@H]4[C@H]5OC[C@@]4(CCC5(C)C)CC[C@]32C)[C@@]1(C)CCCN | 130% (inactive)
34 | c1ccc(-c2nc(Nc3ccc(-c4nc5ccccc5[nH]4)cc3)nc(N3CCOCC3)n2)cc1 | -58.1% (active)
35 | CCOC(=O)C1OC1(c1ccccc1)c1ccccc1 (centres undefined) | 107% (inactive)
36 | CCN1CCN(C(=O)[C@@]2(C)CC[C@]3(C)CC[C@]4(C)C(=CC(=O)[C@@H]5[C@@]6(C)CC[C@H](OCCC#N)C(C)(C)[C@@H]6CC[C@]54C)[C@@H]3C2)CC1 | 93.4% (inactive)
37 | O=S(=O)(NCCNc1cc(-c2cn(-c3ccccc3)nc2-c2cccc(O)c2)ccn1)c1cccc(F)c1 | 56% (inactive)
38 | N#CC1=C(N)Oc2ccc3ccccc3c2C1c1ccccc1 (centres undefined) | 121% (inactive)
39 | COc1ccc(-c2cc(=O)oc3ccc(Cl)cc23)cc1F | 62.9% (inactive)
